Values joined by “and” are separate entries in the source; they are usually repeats but may differ in a detail not shown here. Equal values may be shown once. In all, about 220,000 compounds went through this assay and about 10 (0.005%) were called active. Cut-off read from the data, not from the text of the source: active = maximum fold increase above about 1.5; inconclusive = no clear call, values can overlap the other calls; inactive = below that; tested in PC3 cells. Not all results are given here.

The assay in a line: compounds boosting herpes simplex virus growth – fold increase, host cell viability (AID 1956). The conditions noted are these: HSV replication augmentation in cells; fold increase: measured here: primary screen fold increase 10 uM, at 10 µM, stronger effect = higher value; maximum fold increase: at 0.098 µM, stronger effect = higher value; viability: measured here: host cell viability series, at 25 µM, stronger effect = lower value.
As for `CCOC(=O)c1nnn2c1nc(N1CCN(c3ccccc3)CC1)c1ccccc12`, the fold increase worked out at 1.01 and the molecule was classed as inactive.

Take `CC1=C(N2CCN(c3ncccn3)CC2)CCC1=O`: the fold increase was 1.12 and the molecule was called inactive.

With `N#CCc1c(C#N)c(N)nc(N2CCCC2)c1C#N`, the fold increase came to 0.85 and the call was inactive.

As for `COc1ccc(-c2nc3c(s2)CCc2onc(-c4ccc(Br)cc4)c2-3)cc1`, the fold increase was found to be 0.69 and the call was inactive.

What is called viability is a read-out of living cells in per cent, often relative to untreated cells. For the molecule `C=CCSC(CC)(CC)C(N)=O`, the fold increase came out at 1.35, the maximum fold increase was 1.19 (inactive) and the viability was determined as 104%.

Regarding `COCOc1cc(O)c(C(=O)/C=C/c2ccc(OCOC)c(OCOC)c2)c(OCOC)c1`, the fold increase worked out at 0.92 and the molecule was classed as inactive.

In the case of `O=C(NC1CCN(Cc2ccccc2)CC1)c1ccc(Oc2cc(Cl)cc(Cl)c2)o1`, the fold increase worked out at 0.88 and the result was inactive.

In the case of `CN(C)/C=C(/C(=O)c1ccc(Cl)c(Cl)c1)c1nnnn1-c1ccccc1`, the fold increase came out at 1.22 and the call was inactive.

In the case of `COc1ccc2nc(NC(=O)NC3CCCCC3)sc2c1`, the fold increase is 0.94 and the call was inactive.

As to `C=CCOC(=O)C1=C[C@H](c2ccc(Br)cc2)C[C@H](OCCCCO)O1`, the fold increase was 0.91 and the molecule was classed as inactive.

Take `O=C(CCl)Nc1ccc(Sc2ccc(NC(=O)CCl)cc2)cc1`: the fold increase is 0.77 and the call was inactive.

As for `CC(C)c1ccc(NC(=S)NC2CC3C=CC2C3)cc1` (stereo not given), the fold increase stood at 0.94 and the outcome was inactive.

For `CCCNc1c(N)c(=O)c1=O`, the fold increase is 0.92 and the molecule was classed as inactive.

Turning to `CCCc1ccc(C(=O)[C@@H]2[C@@H](C(C)=O)N3c4ccc(F)cc4C=C[C@@H]3[C@@]23C(=O)Nc2ccccc23)cc1`, the fold increase is 1 and the molecule was classed as inactive.

For the molecule `Nc1c(N(CCO)C(=O)C2CCCCC2)c(=O)[nH]c(=O)n1Cc1ccccc1`, the fold increase is 0.95 and the result was inactive.

`CC1CC(=O)Nc2ccccc2N1S(=O)(=O)c1cccs1` (stereo not given): the fold increase amounted to 1.03 and the call was inactive.

As for `C=C1CCN([C@@H](Cc2ccccc2)C(=O)N2CCOCC2)S(=O)(=O)c2ccccc21`, the fold increase is 0.89 and the molecule was classed as inactive.

As for `CC1CC(NC(=O)/C(C#N)=C/c2ccc[nH]2)CC(C)(C)C1` (stereo not given), the fold increase turned out to be 0.99 and the molecule was classed as inactive.

As for `Cc1nn2c(NCCN(C)C)c3c(nc2c1-c1ccccc1)CCC3`, the fold increase is 0.77 and the result was inactive.

As for `COc1ccccc1C1=CC(=O)CCC1`, the fold increase came out at 0.81 and the molecule was called inactive.

For the molecule `COCCCn1c(-c2cccs2)nc2nc3ccccc3nc21`, the fold increase was determined as 0.9 and the molecule was classed as inactive.

For `O=C(CCNc1n[nH]c(=O)[nH]c1=O)N/N=C\c1ccc(Br)cc1`, the fold increase worked out at 1 and the molecule was classed as inactive.

For `CC1(C)CC(CNCCC(c2ccc(F)cc2)c2ccco2)CCO1` (stereo not given), the fold increase amounted to 0.96 and the molecule was called inactive.

`COc1ccc(CCn2c(NN=C3CCCC3)nc3c2c(=O)[nH]c(=O)n3C)cc1`: the fold increase was found to be 0.93 and the result was inactive.

Consider `CSC1=NC2(C)CCCCC2C12C=CC(=O)C=C2` (stereo not given), for which the fold increase was determined as 0.88 and the result was inactive.

Regarding `CCOC(=O)c1ccccc1NC(=O)c1c(N)n(C)c(=O)[nH]c1=O`, the fold increase is 0.6 and the molecule was classed as inactive.

With `Cc1ccc(-c2csc(NCCc3nc4cc(Cl)c(Cl)cc4n3CCOCCO)n2)cc1`, the fold increase stood at 0.88 and the result was inactive.

As for `CN(C)S(=O)(=O)c1ccc(NC(=O)COC(=O)Cn2[nH]c(=O)c3ccccc3c2=O)cc1`, the fold increase came to 0.93 and the outcome was inactive.

Regarding `Nc1nc(Nc2ccccc2)nc(NCCO)c1[N+](=O)[O-]`, the fold increase turned out to be 0.82 and the outcome was inactive.

Regarding `C=CCSc1nnc2c(n1)-c1cccc3cccc-2c13`, the fold increase turned out to be 0.7 and the call was inactive.

For the molecule `O=C1N[C@H](Cc2ccccc2)C(=O)N[C@H]1Cc1cn(S(=O)(=O)c2ccccc2)c2ccccc12`, the fold increase stood at 0.74 and the outcome was inactive.

Turning to `O=C(COc1ccccc1[N+](=O)[O-])N/N=C/c1ccc[nH]1`, the fold increase is 1 and the molecule was called inactive.

Consider `Cc1ccc(N2C(=O)CC(Nc3cccc4ccccc34)C2=O)cc1` (stereo not given), for which the fold increase was 0.96 and the result was inactive.

Take `CC(=O)NC(=S)Nc1ccc(NC(=O)c2cccnc2)cc1`: the fold increase was found to be 0.97 and the molecule was classed as inactive.

For `COc1ccc(/C=N/n2nnnc2N)cc1OC`, the fold increase was determined as 0.91 and the call was inactive.

Consider `Cc1ccc(/C=N/NC(=S)NC2CCCCC2)o1`, for which the fold increase came to 0.99 and the outcome was inactive.

As for `O=C(O)C1CCN(C(=O)c2cc(F)cc3c2OCOC3)CC1`, the fold increase was determined as 1.05 and the result was inactive.

Turning to `C[C@H]1CC[C@]2(O[C@@H](CCO)C[C@@H](O)[C@@H]2O)O1`, the fold increase was 0.79 and the result was inactive.

Consider `O=C(O)CCCCCCCCCC[n+]1ccccc1`, for which the fold increase was determined as 0.88 and the molecule was called inactive.

For `COc1ccc2c(c1)CCNC2Cc1ccc(OC)c(O)c1` (stereo not given), the fold increase amounted to 0.84 and the outcome was inactive.

For `O=C1c2ccccc2S(=O)(=O)c2cc(N3CCN(c4ccccn4)CC3)ccc21`, the fold increase was found to be 0.92 and the molecule was called inactive.

As for `CCOC(=O)c1ccc(NC(=O)c2c(N)n(C)c(=O)[nH]c2=O)cc1`, the fold increase was found to be 0.86 and the call was inactive.

For the molecule `COC(=O)c1cc(NC(=O)c2cc(C(C)(C)C)nn2Cc2cccc(C)c2)ccc1N1CCOCC1`, the fold increase was found to be 0.93 and the molecule was called inactive.

Regarding `COc1ccc(-c2csc(NC3OC(=O)c4ccccc43)n2)cc1` (stereo not given), the fold increase came to 0.65 and the result was inactive.

On to `O=C(O)Cc1csc(-c2cccc(Oc3ccccc3)c2)n1`, for which the fold increase was 1.01 and 0.89; the molecule was classed as inactive.

For `Cc1ccc(CNC(=O)c2ccc3c(c2)S(=O)(=O)c2ccccc2C3=O)cc1`, the fold increase worked out at 0.82 and the call was inactive.

Turning to `O=C(Cc1ccccc1)Nc1c(Cl)ccc2nsnc12`, the fold increase was 1.01 and the outcome was inactive.

On to `COc1ccc(Cl)cc1CSc1ncn[nH]1`, for which the fold increase was 0.97 and the result was inactive.

Turning to `Cc1c(NC(=O)C(=O)N/N=C/c2cccs2)c(=O)n(-c2ccccc2)n1C`, the fold increase worked out at 0.92 and the result was inactive.

In the case of `O=C(NC1CC1)C1=C[C@H](c2coc3ccccc3c2=O)C[C@H](OCCCCO)O1`, the fold increase was 0.73 and the molecule was classed as inactive.

On to `CC(C)Cc1ccc(C(C)C(=N)N)cc1` (stereo not given), for which the fold increase came out at 0.92 and the molecule was classed as inactive.

As for `CC(C)(C)n1nc(Cc2cccc3ccccc23)c(C#N)c1N`, the fold increase is 0.79 and the result was inactive.

Regarding `Oc1ccc(-c2nnc(Nc3ccccc3)c3ccccc23)cc1`, the fold increase was 0.8 and the call was inactive.

In the case of `CC1(C)CC(N2CCN(C(c3ccccc3)c3ccccc3)CC2)=CC(=[N+]2CCCCC2)C1`, the fold increase was found to be 0.65 and the molecule was called inactive.

Regarding `C#CCOCCOCCOCCNc1nc(N2CCN(C(=O)C([C@@H](C)CC)n3cc(C(N)COC(=O)C(F)(F)F)nn3)CC2)nc(N2CCN(C(=O)[C@H](Cc3ccc(O)cc3)n3cc(C(N)[C@H](C)CC)nn3)CC2)n1` (stereo not given in full), the fold increase was determined as 0.87 and the molecule was called inactive.

Take `C#CCNC(=O)[C@H](Cc1ccc(C(=O)c2ccccc2)cc1)NC(=O)OC(C)(C)C`: the fold increase was 0.7 and the outcome was inactive.

In the case of `COc1ccccc1-n1cn[nH]c1=S`, the fold increase was 0.88 and the result was inactive.

Turning to `O=C(O)CCn1c(O)c(C=C2N=c3ccccc3=N2)sc1=S`, the fold increase stood at 1.18 and the molecule was called inactive.

In the case of `Cc1nc(Cl)c(C#N)c2c1CCCC2`, the fold increase is 0.96 and the molecule was classed as inactive.

For the molecule `O=c1[nH]snc1-c1c(Cl)cccc1Cl`, the fold increase is 0.9 and the result was inactive.

For the molecule `C[C@@H](NC(=O)OC(C)(C)C)c1nnc(S(=O)(=O)Cc2ccccc2)o1`, the fold increase stood at 0.98 and the molecule was called inactive.

Regarding `OCC[C@H]1C[C@H](O)[C@@H](O)[C@]2(CCCCO2)O1`, the fold increase worked out at 0.79 and the molecule was classed as inactive.

As for `CCCCCCCCCCCCN1[C@@H](CC(C)=O)c2cc(F)cc(F)c2S1(=O)=O`, the fold increase amounted to 0.93 and the outcome was inactive.

As for `COc1ccc(CN2[C@@H](CC(=O)O)c3cc(F)ccc3S2(=O)=O)cc1`, the fold increase was found to be 0.82 and the molecule was called inactive.

Take `C=CCC(Nc1ccccc1)c1cccc(OC)c1OC` (stereo not given): the fold increase was 0.99 and the molecule was classed as inactive.

In the case of `COc1ccc(CNC(=O)C2(CC3CC(c4ccccc4)=NO3)CCN(C(=O)c3cccc(O)c3)CC2)cc1` (stereo not given), the fold increase stood at 0.88 and the outcome was inactive.

For the molecule `CC1CCN(Cc2nc(-c3ccc(Cl)cc3)no2)CC1`, the fold increase is 0.99 and the call was inactive.

Turning to `NC(=O)NC(=O)CSc1nc2cc([N+](=O)[O-])ccc2n1-c1cccc(C(F)(F)F)c1`, the fold increase came to 0.9 and the molecule was classed as inactive.

As for `COc1ccc(N2C(=O)C3C(C2=O)C(C(=O)c2ccccc2)N2CCCC32)cc1` (stereo not given), the fold increase was 1.02 and the call was inactive.

With `Cc1ccccc1NC(=O)Nc1ccccc1N1CCCCC1`, the fold increase was found to be 0.85 and the molecule was classed as inactive.

In the case of `CCCC[C@@H]1CN=C(N)N1CCc1cccc(F)c1`, the fold increase was found to be 0.84 and the call was inactive.

For the molecule `C/C=C(/C)C(=O)O[C@@H]1c2cc3c(c4c2[C@@]2(CO4)C(=O)C(OC)=C(OC)C=C2C[C@@H](C)[C@H]1C)OCO3`, the fold increase worked out at 0.75 and the molecule was classed as inactive.

Regarding `CC1Cc2ccccc2N1CC(=O)Nc1ccc(S(N)(=O)=O)cc1` (stereo not given), the fold increase worked out at 1.03 and the molecule was classed as inactive.

For `O=C(Nc1nnc(COc2ccccc2)s1)Nc1ccccc1F`, the fold increase was determined as 0.9 and the call was inactive.

With `COc1ccc(COCCN2CCN(S(=O)(=O)c3ccccc3)CCC2=O)cc1`, the fold increase worked out at 0.895 and the result was inactive.

With `N/C(=N\OC(=O)CCn1cccc(C(F)(F)F)c1=O)c1ccc(OC(F)(F)F)cc1`, the fold increase came out at 0.99 and the outcome was inactive.

On to `C=CC(COCc1ccccc1)N(Cc1ccccc1)S(=O)(=O)c1ccccc1Br` (stereo not given), for which the fold increase came out at 1.29 and the molecule was classed as inactive.

In the case of `Cc1cc(C(=O)NNS(=O)(=O)c2ccccc2C(F)(F)F)nn1C(C)(C)C`, the fold increase was found to be 1 and the call was inactive.

`CC1(C)S[C@@H]2[C@H](N=CN3CCCCCC3)C(=O)N2[C@H]1C(=O)O`: the fold increase was 0.85 and the molecule was classed as inactive.

On to `CN(C)N=Nc1ccc2nc[nH]c2c1`, for which the fold increase is 1.29 and the call was inactive.

With `O=C(O)C1CCN(c2ccc([N+](=O)[O-])cc2[N+](=O)[O-])CC1`, the fold increase stood at 0.9 and the outcome was inactive.

Regarding `CCOC(=O)c1ccc(NC(=O)c2nc[nH]c2C(=O)NCc2ccccc2)cc1`, the fold increase was 0.92 and the result was inactive.

As to `CC(C)(C)Oc1ccccc1Nc1nc(NCCO)nc(N2CCCC2)n1`, the fold increase was 0.69 and the outcome was inactive.

Take `CCOC(=O)C1Nc2ccc(C(F)(F)F)cc2C2C=CCC12` (stereo not given): the fold increase was determined as 0.82 and the result was inactive.

As to `O=[N+]([O-])c1ccc(N/N=C/c2ccccc2)cc1`, the fold increase was found to be 1.08 and the result was inactive.

For `O=c1c2c3c(sc2n(CCN2CCCC2)c(=O)n1Cc1ccccc1)CCCCC3`, the fold increase was 0.84 and the molecule was called inactive.

`Cc1ccc(NC(=O)/C(=C/c2ccc([N+](=O)[O-])cc2)NC(=O)c2ccccc2)cc1`: the fold increase is 0.83 and the outcome was inactive.

Take `COc1ccc2[nH]c(=S)cc(C)c2c1`: the fold increase was found to be 1.08 and the molecule was classed as inactive.

As to `CCOC(=O)C1CCN(c2c(Nc3cc(C)cc(C)c3)c(=O)c2=O)CC1`, the fold increase came out at 0.95 and the call was inactive.

Regarding `CC(NC(=S)Nc1ccccc1)C(c1cccs1)N1CCOCC1` (stereo not given), the fold increase was found to be 1 and the molecule was classed as inactive.

On to `Cc1nc(-c2ccc(Cl)cc2)sc1C1(C)CC(c2ccc(Br)cc2)=NO1` (stereo not given), for which the fold increase was found to be 0.87 and the call was inactive.

With `CCOC(=O)/C=C/c1ccc(C(F)(F)F)cc1S(=O)(=O)NC(C)(C)C`, the fold increase stood at 0.67 and the result was inactive.

The values above are taken from PubChem BioAssay AID1956 (SRMLSC, 2009).
